Source: PubChem BioAssay
G9a inh: inhibitors of human histone lysine methyltransferase G9a | Potency, µM (doses to about 102 µM), without a hit: at the highest dose activity, negative = inhibition, actives largely listed as inhibitors | G9a H3K9 monomethylation, AlphaScreen, 2 h | 8.8% of 350,000 active; also: % is scaled to controls: 0 for no effect and ±100 for the full control effect; nearly all actives have a fitted effect of over 75% in size
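Using a bead-based AlphaScreen, monomethylated H3K9 product from 2 h room-temperature reactions (G9a 20 nM, peptide 500 nM, SAM 20 uM) was detected with 0.5 ug/mL rabbit anti-H3K9me1 antibody.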
L3MBTL1 block: inhibitors of human L3MBTL1 | AlphaScreen L3MBTL1–H3K9me1 peptide binding | Potency, µM (top dose mostly 57.1 µM), inactives show at the highest dose activity, negative = inhibition, hits mostly inhibitors | 0.66% of 230,000 active; also: % is scaled to controls: 0 for no effect and ±100 for the full control effect; nearly all actives have a fitted effect of over 60% in size
Target sequence (Q9Y468 whole entry, looked up): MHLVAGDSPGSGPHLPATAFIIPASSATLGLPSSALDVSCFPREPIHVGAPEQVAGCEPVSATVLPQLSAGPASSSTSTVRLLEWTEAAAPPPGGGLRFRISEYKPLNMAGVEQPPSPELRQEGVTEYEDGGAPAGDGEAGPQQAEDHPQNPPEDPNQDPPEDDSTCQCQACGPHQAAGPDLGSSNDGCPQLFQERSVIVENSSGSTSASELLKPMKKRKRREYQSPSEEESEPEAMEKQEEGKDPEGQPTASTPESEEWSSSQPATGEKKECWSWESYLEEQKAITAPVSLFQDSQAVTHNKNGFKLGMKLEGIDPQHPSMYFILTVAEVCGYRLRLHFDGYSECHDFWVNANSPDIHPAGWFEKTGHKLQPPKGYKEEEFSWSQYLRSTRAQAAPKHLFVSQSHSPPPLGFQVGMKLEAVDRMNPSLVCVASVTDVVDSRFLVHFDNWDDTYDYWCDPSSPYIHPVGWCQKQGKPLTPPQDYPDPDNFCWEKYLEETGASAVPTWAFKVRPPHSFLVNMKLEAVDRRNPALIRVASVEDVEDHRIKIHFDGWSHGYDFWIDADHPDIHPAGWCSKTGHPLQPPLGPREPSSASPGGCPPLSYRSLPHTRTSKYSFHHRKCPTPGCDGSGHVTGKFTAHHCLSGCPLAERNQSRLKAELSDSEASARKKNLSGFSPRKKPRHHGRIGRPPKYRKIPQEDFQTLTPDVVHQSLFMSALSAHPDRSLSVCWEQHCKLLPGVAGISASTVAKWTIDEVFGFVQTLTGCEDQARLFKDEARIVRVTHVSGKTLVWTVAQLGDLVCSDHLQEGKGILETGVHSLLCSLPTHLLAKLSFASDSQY
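First, the protein-peptide complex forms for 30 min at room temperature (L3MBTL1 50 nM, biotinylated H3K9me1 peptide 75 nM). Next, compounds are pin-transferred and incubated 30 min. Finally, AlphaScreen beads are added and read after 30 min.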
JMJD2A Tudor inh: blocks the human JMJD2A Tudor domain; O75164; AID 504339; AlphaScreen JMJD2A-Tudor / H3K4me3 peptide binding; 4.4% of 390,000 active; Potency, µM (series often up to 114 µM), without a hit: at the top dose activity change, negative = inhibition, actives largely listed as inhibitors; also: % is scaled to controls: 0 for no effect and ±100 for the full control effect; nearly all actives have a fitted effect of over 50% in size
BAZ2B block: BAZ2B (human) inhibition | AlphaScreen BAZ2B-H3K14Ac peptide displacement | AID 504333 | Potency, µM (titrated, usually from 114 µM), without a hit: at the top dose activity change, negative = inhibition, most hits filed as inhibitors | Q9UIF8 | 4.4% of 360,000 active; also: % is scaled to controls: 0 for no effect and ±100 for the full control effect; nearly all actives have a fitted effect of over 60% in size
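BAZ2B (50 nM) with biotin-H3(5-23)K14Ac peptide (50 nM) in PBS pH 7.4, 0.01% Tween-20, preformed 30 min, then compound 30 min at room temperature; top concentration 110uM. AlphaScreen streptavidin donor/nickel chelate acceptor beads (10 ug/mL final), 20 min dark, signal read.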
Sfp inh: Sfp phosphopantetheinyl transferase inhibition; Q9F4F7; Potency, µM, for inactives: largest response in the series, negative = inhibition, most hits filed as inhibitors; 3.5% of 310,000 active; Biochemical Sfp PPTase activity, qHTS;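 also: the enzyme is Sfp with the accession as filed and its product quenches rhodamine fluorescence; 0% = enzyme reaction without inhibitor and -100% = no enzyme wells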
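Buffer: 50 mM Hepes-Na pH 7.6, 10 mM MgCl2, 0.01% Nonidet P-40, 0.01% BSA. Enzyme 15 nM, pre-exposed to compound 15 min; substrates then added and fluorescence change tracked over 30 min.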
HP1b chromo inh: blocks HP1-beta chromodomain binding to methylated histone tails; AlphaScreen HP1-beta / biotin-H3K9me3 peptide binding; Potency, µM (series often up to 114 µM), inactives show top-dose activity change, negative = inhibition, hits mostly inhibitors; 0.56% of 390,000 active; also: nearly all actives have a fitted effect of over 70% in size
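AlphaScreen: HP1-beta (50 nM) preformed 30 min with biotin-H3(1-18)K9me3 peptide (50 nM) in PBS pH 7.4, 0.01% Tween-20. Compound added for 30 min at RT, then streptavidin donor/nickel chelate acceptor beads (10 ug/mL) for 30 min.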
* hit, by the source's call; ? = inconclusive; · = no result given; [ ] = remark or other dose. Only some compounds are listed: those with a hit (about 12% of all), similar ones and a draw of the others. Calls follow the shape of the dose curve; as a rule, active = well fitted curve in the direction sought with a large enough effect; inconclusive = small, poorly fitted or top-dose-only effect, or another doubt; inactive = no such curve, though single readings can be large; an effect the other way counts as inactive or inconclusive. Potency is read from the fitted curve at half-maximal effect.

SMILES | G9a inh | L3MBTL1 block | JMJD2A Tudor inh | BAZ2B block | Sfp inh | HP1b chromo inh
CCN1C(=O)C(C(=O)c2ccccc2)SC1=S (stereo unspecified) | 22µM* | -28% | 56µM* | 56µM* | 20µM* | -37%
O=C(CONS(=O)(=O)c1ccc(Cl)cc1)NCCNc1ncc(C(F)(F)F)cc1Cl | 56µM* | -6% | -17% | -16% | 23% | 28%
Cn1c(CNC(=O)CSc2nc(-c3cccc(Cl)c3)nc3cc(=O)[nH]n23)nc2ccccc21 | 61%[59 µM] | · | -4% | 20% | · | 76%
CC(=O)NC(NC(=S)Nc1ccc(C)cc1C)C(Cl)(Cl)Cl (stereo unspecified) | 45µM* | · | 5% | -4% | 15% | 2%
C[C@@H]1OC(Oc2ccccc2-c2cc(=O)c3c(O)cc(O)c([C@@H]4O[C@H](CO)[C@@H](O)[C@H](O)[C@H]4O)c3o2)[C@H](O)[C@H](O)[C@H]1O (stereo partly specified) | · | · | · | · | 16% | ·
CCOC(=O)N1CCN(C(=O)c2ccc3c(c2)N(Cc2ccccc2)CCS3)CC1 | ? | -4% | -32% | ? | 2% | 21%
Cc1ccc(-c2nnc(Nc3ccc(Br)cc3)c3ccccc23)cc1S(=O)(=O)N1CCOCC1 | -8%[59 µM] | · | -16% | 4% | · | 16%
CC(C)Nc1nnc(SCc2cc(=O)n3ccsc3n2)s1 | -3% | ? | -24% | · | 56µM* | 32%
COc1cc(C(C)=O)ccc1Oc1cc(NN2CCCCC2)c([N+](=O)[O-])cc1[N+](=O)[O-] | 28µM* | -13% | ? | ? | 15% | -8%
COc1ccc(-c2csc3ncnc(N4CCN(C(=O)c5ccco5)CC4)c23)cc1 | 50µM* | -2% | -19% | -34% | · | 56%
COCCCNC(=O)c1ccc(N2CCCC2)c(NS(=O)(=O)c2ccc(C)cc2)c1 | 7.9µM* | 16% | -36% | ? | ? | 35%
Cc1ccc(NC(=O)CSc2nnc(-c3ccccn3)n2N)c(Br)c1 | 1% | 25µM* | ? | 13µM* | 10% | 26%
CCN(CC)S(=O)(=O)c1ccc(C(=O)Nc2nnc(CSC)o2)cc1 | 0% | 5% | -10% | 79µM* | -25% | 37%
Cc1cc(OCCOCCNC(C)C)cc(C)c1Cl | ? | · | 3.2µM* | 79µM* | -26% | -18%
CCOc1ccc(N=C(/C(C(=O)C(=O)N2CCOCC2)=C(\O)c2ccccc2)c2ccccc2)cc1 | 50µM* | 0% | -17% | -29% | 4% | 13%
CN(C)c1ccc(NC(=O)c2ccc(Cn3cc([N+](=O)[O-])cn3)cc2)cc1 | 14µM* | · | 50µM* | 25µM* | -2% | 45µM*
CCCN(CCC)CC(O)Cn1cc(/C=C/C(=O)c2ccc(OC)cc2)c2ccccc21 (stereo unspecified) | -45%[59 µM] | · | 45µM* | ? | · | -19%
CCn1c(O)c(C=Nc2ccccc2)sc1=S | ? | · | -11% | 6% | 56µM* | 42%
Cc1ccc(C)c(S(=O)(=O)N2CCC(c3nc4c(nnn4Cc4ccc5c(c4)OCCO5)c(=O)[nH]3)CC2)c1 | 8% | · | -19% | -24% | 2% | 33%
CC(OC(=O)C1=Cc2ccccc2OC1)C(=O)NCC1CCCO1 (stereo unspecified) | · | · | 22µM* | · | · | ?
COc1ccc(Nc2nc(-c3c(C)nc4ncccn34)cs2)cc1 | 18µM* | ? | ? | ? | 18µM* | -1%
Cc1ccnc(NC(=O)CNC(=O)c2ccc(Br)o2)c1 | 20%[59 µM] | 0% | -6% | 15% | · | 4%
CCN1CCN(Cc2ccc(NC(=O)c3ccc(C)c(/C=C/c4cnc(Nc5cc(N6CCNCC6)nc(C)n5)cn4)c3)cc2C(F)(F)F)CC1 | 28µM* | -4% | 79µM* | ? | 56µM* | ?
O=C(/C=C/c1ccco1)NCCCN1CCOCC1 | 2%[12.7 µM] | 4% | -5% | -17% | 5% | 22%
CCOc1ccc(CCNC(=O)C2CCN(c3nnc(-n4cccc4)s3)CC2)cc1 | 24% | · | -14% | 25% | -13% | 19%
SMILES | G9a inh | L3MBTL1 block | JMJD2A Tudor inh | BAZ2B block | Sfp inh | HP1b chromo inh
Oc1csc(Cc2nc(-c3ccc(-c4ccccc4)cc3)cs2)n1 | 78%[12.7 µM] | -4% | -3% | -2% | -3% | 1%
Cc1ccc2oc(C(=O)N(C)CCC(O)c3ccccc3)c(C)c2c1 (stereo unspecified) | 30% | 5% | -19% | -6% | 14% | 15%
CCN(CC)c1ccc(NC(=O)c2cccnc2)c(C)c1 | 32µM* | -10% | 0%[57.1 µM] | -4%[57.1 µM] | 17% | 12%
O=C(Nc1ncnc2c1ncn2[C@@H]1O[C@@H]2COP(=O)(O)O[C@H]2[C@H]1O)c1ccccc1 | · | · | · | · | 2% | ·
COc1ccc(-c2nc(CN3CCN(Cc4ccccc4)CC3)c(C)o2)cc1 | · | -7% | -33% | ? | 6% | 1%
COc1ccc(-c2nc(CSc3nnc(C)n4c3cc3sccc34)c(C)o2)cc1 | -42%[59 µM] | · | -8% | -20% | · | 22%
S=c1[nH]nc(-c2cccnc2)n1/N=C/c1ccc(Br)s1 | ? | -5% | 5.6µM* | -36% | 4% | 56%
O=C(c1cccc(S(=O)(=O)N2CCc3ccccc32)c1)N1CCN(c2ccccc2)CC1 | 22µM* | -9% | -33% | 4% | · | -9%
CC(C)c1ccc(NC(=S)Nc2ccc3cn[nH]c3c2)cc1 | 79µM* | -8% | -31% | ? | 10% | 0%
COc1ccc(NC(=O)CNS(=O)(=O)c2ccc(Cl)cc2)cc1 | ? | -25% | -10% | 3% | -9% | 11%
CC(NC(=O)CCCn1c(=O)c2cccn2c2cccnc21)c1ccccc1 (stereo unspecified) | 1%[59 µM] | · | -15% | -2% | · | 15%
O=C(C1CCN(CC2CC=CCC2)CC1)N(CCc1ccccc1)Cc1ccccc1 (stereo unspecified) | 45µM* | 0% | ? | 79µM* | -28% | 42%
CC(O)c1cccc(-c2ccc(CN3C[C@]4(CO)O[C@@H](CO)C[C@@H]4S3(=O)=O)cc2)c1 (stereo partly specified) | · | 0% | -23% | · | · | 31%
Oc1cccc(-c2nc(-c3cccs3)c(-c3cccs3)[nH]2)c1 | ? | · | ? | 40µM* | · | -2%
Cn1c(SCc2nc3ccccc3[nH]2)nnc1-c1cnccn1 | 5% | 2% | -21% | 10% | 2% | 15%
O=C(CSc1nc2ccccc2s1)Nc1ccc(N2CCOCC2)c(Cl)c1 | 7.1µM* | -1% | -22% | 4% | -11% | 23%
COc1ccc(C(=O)COC(=O)Cn2cnc3ccccc3c2=O)c(OC)c1 | ? | -1% | -2% | -7% | · | 25%
C[C@@H]1c2cccc(O)c2C(O)=C2C(=O)[C@@]3(O)C(O)=C(C(N)=O)C(=O)[C@@H](N(C)C)[C@@H]3[C@@H](O)[C@@H]21 | -44%[12.7 µM] | · | · | · | 7% | ·
CCOC(=O)N/N=C1/C[C@@H](O)[C@@H](O)[C@@H]2[C@@H]3C(=O)N(C[C@@H]4CCCO4)C(=O)[C@H]3CC[C@H]12 | · | · | · | · | -15% | ·
COC(=O)C/C=C\[C@H](C)[C@@H](OC)c1ccccc1Br | · | · | · | · | -6% | ·
